# Screening data from PubChem.
# FAS-TE inh – FAS thioesterase (human) inhibition; P49327; recombinant FAS-TE, OMFH fluorogenic substrate, fluorescence endpoint; inhibition, % at 15 µM; 360,000 tested, 0.67% active; AID 602261;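 active = compounds whose normalised, plate-corrected inhibition of enzyme fluorescence in the single-dose primary screen is 50% or more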;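 note: 0% = DMSO with enzyme and 100% = substrate without enzyme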
# ADAM10 inh – inhibitors of human ADAM10. inhibition, % at 7 µM. 370,000 tested, 0.62% active. O14672. AID 720582. recombinant ADAM10, EDANS/DABCYL FRET peptide cleavage, 3 h;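 active = inhibition above a per-campaign cutoff equal to the mean of compounds falling between control-based bounds plus 3 SD, cut at about 20% in these data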;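 note: 0% = DMSO wells while the 100% control is not disclosed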
# Target sequence (O14672 214-748 limits assumed): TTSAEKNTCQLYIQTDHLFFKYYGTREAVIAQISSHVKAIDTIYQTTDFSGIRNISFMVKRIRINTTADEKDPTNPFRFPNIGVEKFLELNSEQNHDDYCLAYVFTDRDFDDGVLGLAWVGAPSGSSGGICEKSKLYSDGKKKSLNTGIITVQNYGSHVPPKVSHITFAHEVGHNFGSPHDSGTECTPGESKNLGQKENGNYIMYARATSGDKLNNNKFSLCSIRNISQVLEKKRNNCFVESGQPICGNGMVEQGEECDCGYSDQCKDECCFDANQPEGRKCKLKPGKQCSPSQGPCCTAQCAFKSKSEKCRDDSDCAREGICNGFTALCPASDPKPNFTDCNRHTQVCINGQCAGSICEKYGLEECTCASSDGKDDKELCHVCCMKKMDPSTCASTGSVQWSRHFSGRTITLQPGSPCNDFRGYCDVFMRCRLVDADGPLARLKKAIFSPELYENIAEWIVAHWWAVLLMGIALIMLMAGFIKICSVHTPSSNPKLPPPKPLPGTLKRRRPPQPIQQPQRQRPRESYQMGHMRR
# NR3A LBD binder – modulates the human NR3A ligand-binding domain. NR3A LBD differential scanning fluorimetry, Tm shift; 0% = protein alone, 100% = glycine-bound protein. Tm shift relative to glycine control, % at 25 µM. 340,000 tested, 2.5% active. AID 1259313;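 active = melting temperature shift of at least 10% of the positive control shift, at one fixed dose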
# aDG glyco act – increases alpha dystroglycan glycosylation; Pro5-aDG cells, alpha-DG glycosylation AlphaScreen (IIH6); 0% Pro5, 100% B10-LARGE cell signal; activation, % at 10 µM; 360,000 tested, 0.22% active; AID 624168;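 active = activation of at least 8% versus controls, or a plate z-score of at least 8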;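 note: Pro5 are CHO cells carrying HIG-tagged alpha-DG that lacks glycosylation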
# ADAM17 inh – inhibits human ADAM17. P78536. recombinant ADAM17, EDANS/DABCYL FRET peptide cleavage. inhibition, % at 6.95 µM. 370,000 tested, 0.83% active. AID 720648;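 active = inhibition above the mean of compounds lying between control limits plus 3 SD, set per campaign, cut at about 8.5% in these data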;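 note: 0% = DMSO-only wells as the low control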
# FAS-TE inh conf – FAS thioesterase (human) inhibition, confirmation; recombinant FAS-TE, OMFH fluorogenic substrate, fluorescence; 2,300 tested, 45% active; shares compounds with FAS-TE inh; AID 624325; inhibition, % at 15 µM;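 active = compounds inhibiting the enzyme by at least 50% at 15 µM in any one of the replicates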;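 note: 0% = enzyme with DMSO only and 100% = wells lacking enzyme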
# * hit, by the source's call; i = inactive; / = not tested or not shown; ! = not active in a repeat. In the library only some 4% were active in any assay of this set; here they are far more common.
SMILES,FAS-TE inh,ADAM10 inh,NR3A LBD binder,aDG glyco act,ADAM17 inh,FAS-TE inh conf
O=C(N/C(=C/C=C\c1ccccc1)C(=O)N1CCOCC1)c1ccc(Br)cc1,65.0*,5.9,0.2,-0.4,0.6,61.3*
CN(Cc1ccccc1)C(=O)c1ccc2c(c1)S(=O)(=O)N=C1CCCCCN12,1.4,2.8,-4.4,0.0,3.5,/
O=C(CCc1ccccc1)OCC(=O)c1cccc([N+](=O)[O-])c1,56.1*,-0.4,-0.9,0.0,-1.5,57.3*
COCc1c(Br)c(C)nc(OCC(=O)N/N=C/c2cc(C)n(-c3ccc([N+](=O)[O-])cc3)c2C)c1C#N,61.6*,0.3,1.6,-0.2,-2.8,-3.0
Cc1ccc(C(=O)Nc2cccc(C(F)(F)F)c2)cc1NC(=O)c1[nH]cnc1C(N)=O,0.3,-3.1,-6.1,-0.1,-2.8,/
CC(C)(C)c1ccc(NC(=O)COC(=O)CCN2C(=O)c3cccc([N+](=O)[O-])c3C2=O)cc1,83.3*,-19.2,-7.1,-0.3,-6.0,35.9
CCOC(=O)c1ccccc1NC(=O)C1CC(=O)N(C(C)(C)C)C1 (configuration not stated),-5.3,-3.4,-0.7,0.0,-3.9,/
O=C(COC(=O)c1n[nH]c2ccccc12)Nc1cccc(S(=O)(=O)N2CCOCC2)c1,-10.5,-2.4,3.6,-0.2,-4.2,/
CC1N(C)c2cc(NC(=O)c3cccs3)c(P(=O)(Nc3ccc([N+](=O)[O-])cc3)N3CCOCC3)cc2C1(C)C (configuration not stated),52.4*,-6.3,-4.0,-0.1,5.7,34.0
NC(=O)c1ccsc1NC(=O)CCS(=O)(=O)c1ccccc1,-4.5,-1.1,-0.5,0.1,-0.5,/
O=C(NCCCCc1ccccc1)c1cc([N+](=O)[O-])cc([N+](=O)[O-])c1,51.8*,-4.4,-5.2,0.2,-1.3,52.7*
CN(C)c1ccc(P(=O)(Nc2cccc(C(F)(F)F)c2)N2CCOCC2)c(NC(=O)c2cccs2)c1 (configuration not stated),52.9*,6.0,-3.6,1.3,-2.9,22.5
C[C@@H]1CN([C@@H](C)CO)C(=O)CCCn2cc(nn2)CO[C@H]1CN(C)C(=O)Nc1ccc(N2CCN(C)CC2)cc1,/,-15.3,/,/,-5.4,/
CC(=O)c1cccc(OC(=O)Oc2cccc(C(C)=O)c2)c1,50.1*,1.3,-2.8,-0.1,-4.0,68.8*
COC(=O)c1ccccc1NC(=O)COC(=O)c1ccccc1N=Nc1ccc(N(C)C)cc1,29.4,5.2,-2.8,0.2,3.3,/
O=C1OCCN1C(=O)[C@H]1[C@H](c2ccc(F)cc2)C(c2cccc(Cl)c2)=NN1c1ccccc1,58.7*,i,16.1*,0.6,-265.9,10.9
O=[N+]([O-])c1cc(CS(=O)(=O)Oc2ccc(Cl)cc2)c(O)c([N+](=O)[O-])c1,57.3*,6.2,-3.6,-0.2,0.3,68.4*
Cc1c(C(=O)Nc2ccc(-c3nnc4n3CCCCC4)cc2)oc2c1ccc1ccccc12,78.0*,-7.4,-11.7,0.7,-4.0,6.2
O=C1NC(Cc2ccccc2)c2nc3ccc(Cl)cc3c(=O)n2-c2cc3ccccc3cc21 (configuration not stated),77.6*,-0.8,/,-0.2,-0.3,11.3
O=C(c1cc2cc(C(F)(F)F)ccc2s1)N1CCOCC1,-2.9,-0.2,-1.6,0.0,-3.3,/
CCS(=O)(=O)c1ccc(-c2csc(-c3ccccc3)n2)c(Cl)c1Cl,83.5*,-3.7,2.3,0.9,-3.8,70.6*
COc1ccc(NC(=O)COc2ccc(S(=O)(=O)N3CCOCC3)cc2C)cc1OC,-3.9,2.0,-0.4,-0.1,-1.3,/
O=C(CC(NC(=O)c1ccccc1Cl)c1ccccc1)NC1=NCCS1 (configuration not stated),-4.0,4.8,-0.5,0.2,0.0,/
CC(CCc1ccccc1)NC(=O)c1cccc([N+](=O)[O-])c1 (configuration not stated),61.6*,3.1,-3.7,0.5,1.1,70.1*
COc1ccc(C(=O)CC(=O)C(=O)Nc2ccc(OC)c(Cl)c2)cc1,0.8,-1.4,-4.3,0.1,-1.1,/
SMILES,FAS-TE inh,ADAM10 inh,NR3A LBD binder,aDG glyco act,ADAM17 inh,FAS-TE inh conf
CCC(CC)c1nnc(NC(=O)CS(=O)(=O)c2ccc(C)cc2)s1,-4.8,6.6,1.6,-0.1,1.2,/
O=C(/C=C/c1c(Cl)cccc1Cl)N1CCOCC1,-5.4,3.8,-2.9,0.2,-0.1,/
O=C(Nc1ccccc1C(=O)Nc1ccncc1)c1ccccc1,-1.8,8.1,-2.2,0.1,0.3,/
O=C(COc1ccccc1)Nc1cc(S(=O)(=O)N2CCOCC2)ccc1N1CCCC1,0.0,-6.7,1.2,-0.1,-1.2,/
COC(=O)c1cc(C(=O)OCC(=O)NCc2cccs2)cc([N+](=O)[O-])c1,64.3*,-2.3,0.3,0.2,-5.4,45.3
N#CC(CCc1ccccc1[N+](=O)[O-])(CCc1ccccc1[N+](=O)[O-])C(N)=O,51.9*,-0.4,4.0,-0.3,2.4,46.6*
COc1ccc([N+](=O)[O-])cc1NC(=O)CC1SC(=Nc2cccc(C)c2C)N(/N=C/c2cccc(OC)c2OC)C1=O (configuration not stated),86.6*,4.0,21.3*!,-0.6,-1.6,8.1
